From the supplement of paper PMC10849652
About 8,800 targets were measured; listed, in parts, are those with a hit and a random draw of the rest. About 0.5% of all pairs of compound and target were hits.

Columns and labels:
Test in all cases: log2 fold change, soluble protein after heating vs DMSO (PISA); higher = thermal stabilisation; K562 lysate, 10 uM; active = over 0.2 and 3.5 SD of the protein, either way, in both replicates (recomputed)
erlotinib = compound: C#Cc1cccc(Nc2ncnc3cc(OCCOC)c(OCCOC)cc23)c1 [erlotinib]
Outline: (§1)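 Pellets of K562 cells were dounce-homogenised in PBS pH 7.4 with 1 mM MgCl2, and the crude extract was held at 1 mg/mL protein for a 30 min treatment with 10 μM compound. Aliquots were heated for 3 min over 48°C-58°C and pooled before NP-40 was added to 0.5% at 4°C. The supernatant from 21,000xg for 90 min was quantified by TMTpro 16plex LC-MS/MS with channel sums equalised. Values are reported from duplicates as log-two fold change in thermal stability relative to solvent controls.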

[1] = compound: C/C(=N\NC(=O)C1=CC(=CC=C1)S(=O)(=O)N2CCOCC2)/C3=C(C=CC(=C3)Cl)O
Outline: as §1

[2] = compound: C1=CC(=CC=C1C2=NC3=C(N2)C=C(C=C3)C(=O)N)OC4=CC=C(C=C4)Cl
Outline: as §1

[3] = compound: C1=CC2=C(C=CC(=C2)/C=C\3/C(=O)NC(=NCC4=CC=CS4)S3)N=C1
Outline: as §1

[4] = compound: C1=CC2=NC=CN=C2C=C1/C=C/3\C(=O)NC(=O)S3
Outline: as §1

[5] = compound: C1=CC=C(C=C1)C2=NC(=C(N2)C3=CC=NC=C3)C4=CC(=C(C=C4)Cl)O
Outline: as §1

[6] = compound: C1=CC=C2C(=C1)C3=NNC4=CC=CC(=C43)C2=O
Outline: as §1

[7] = compound: C1CCN(C1)C(=O)NC2=CC=CC(=C2)NC3=NC=C(C(=N3)NCCC4=CN=CN4)Br
Outline: as §1

[8] = compound: C1CN(CCC1(CC2=CC=C(C=C2)Cl)N)C3=NC=NC4=C3C=CN4
Outline: as §1

IRAK-1-4 Inhibitor I = compound: C1COCCN1CCN2C3=CC=CC=C3N=C2NC(=O)C4=CC(=CC=C4)[N+](=O)[O-] [IRAK-1-4 Inhibitor I]
Outline: as §1

ibrutinib = compound: C=CC(=O)N1CCC[C@@H](n2nc(-c3ccc(Oc4ccccc4)cc3)c3c(N)ncnc32)C1 [ibrutinib]
Outline: as §1

[9] = compound: CC(=O)c1cnc2ccc(-c3cc(Cl)c(O)c(Cl)c3)nc2c1N[C@H]1CC[C@H](CN(C)C)CC1
Outline: as §1

ralimetinib = compound: CC(C)(C)Cn1c(N)nc2ccc(-c3[nH]c(C(C)(C)C)nc3-c3ccc(F)cc3)nc21 [ralimetinib]
Outline: as §1

[10] = compound: CC(C)(O)CC(=O)NCCn1ccc2ncnc(Nc3ccc(Oc4cccc(C(F)(F)F)c4)c(Cl)c3)c21
Outline: as §1

[11] = compound: CC(C)C1=C2N=C(C=C(N2N=C1)NCC3=CC=CC=C3)NCCCCCCN
Outline: as §1

[12] = compound: CC1=C(C(CC(=O)N1)C2=CC=C(C=C2)C(F)(F)F)C(=O)NC3=C(C=C4C(=C3)C=NN4)F
Outline: as §1

[13] = compound: CC1=C(C2=C(C=C1)C(=O)C3=CC=CC=C3N2CCCN)C
Outline: as §1

[14] = compound: CC1=C(C=C(C=C1)NC(=O)C2=CC(=CC=C2)C(C)(C)C#N)NC3=CC4=C(C=C3)N=CN(C4=O)C
Outline: as §1

[15] = compound: CC1=C(C=C(C=C1)NC(=O)C2=CC(=CC=C2)N(C)C)NC(=O)C3=CC=C(C=C3)O
Outline: as §1

[16] = compound: CC1=CC=C(C=C1)SC2=C3C=C(SC3=CN=C2)C(=O)N
Outline: as §1

Measured: log2 fold change

CCDC51 (UniProt Q96ER9)
Sequence of UniProt Q96ER9 (Q96ER9 whole entry, looked up): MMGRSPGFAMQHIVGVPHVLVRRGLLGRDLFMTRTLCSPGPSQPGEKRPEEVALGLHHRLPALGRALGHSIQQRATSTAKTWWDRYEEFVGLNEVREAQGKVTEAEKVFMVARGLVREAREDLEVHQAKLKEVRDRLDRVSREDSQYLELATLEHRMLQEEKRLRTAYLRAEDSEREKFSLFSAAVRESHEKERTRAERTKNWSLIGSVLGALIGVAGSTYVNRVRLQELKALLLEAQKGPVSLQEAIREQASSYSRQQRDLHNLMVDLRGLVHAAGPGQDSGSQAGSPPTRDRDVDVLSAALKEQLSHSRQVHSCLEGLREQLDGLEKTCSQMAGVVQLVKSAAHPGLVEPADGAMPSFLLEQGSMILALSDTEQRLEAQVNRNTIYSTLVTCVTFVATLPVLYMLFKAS
inactive: erlotinib 0.03 | [1] -0.08 | [2] -0.047 | [3] -0.024 | [4] -0.005 | [5] 0.067 | [6] -0.07 | [7] 0.005 | [8] 0.029 | IRAK-1-4 Inhibitor I -0.041 | ibrutinib 0.056 | [9] 0.011 | ralimetinib -0.012 | [10] 0.036 | [11] -0.011 | [12] 0.025 | [13] 0.011 | [14] -0.013 | [15] 0.033 | [16] 0.013

BSDC1 (UniProt Q9NW68)
Sequence of UniProt Q9NW68 (Q9NW68 whole entry, looked up): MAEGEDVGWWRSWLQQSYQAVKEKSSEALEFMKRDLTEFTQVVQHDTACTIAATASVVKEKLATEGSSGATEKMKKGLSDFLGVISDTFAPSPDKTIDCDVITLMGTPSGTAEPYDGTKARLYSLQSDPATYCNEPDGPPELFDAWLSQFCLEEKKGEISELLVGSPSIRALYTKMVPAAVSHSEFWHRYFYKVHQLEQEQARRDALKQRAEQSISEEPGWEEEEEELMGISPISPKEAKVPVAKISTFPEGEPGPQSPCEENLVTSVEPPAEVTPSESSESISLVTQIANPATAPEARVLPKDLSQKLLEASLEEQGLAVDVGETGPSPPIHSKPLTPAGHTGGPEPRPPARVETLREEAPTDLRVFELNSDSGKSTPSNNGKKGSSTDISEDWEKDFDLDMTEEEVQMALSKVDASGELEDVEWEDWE
inactive: erlotinib -0.002 | [1] 0.01 | [2] -0.039 | [3] 0.046 | [4] -0.025 | [5] -0.024 | [6] 0.036 | [7] -0.029 | [8] 0 | IRAK-1-4 Inhibitor I 0.059 | ibrutinib 0.048 | [9] 0.008 | ralimetinib -0.004 | [10] -0.023 | [11] 0.062 | [12] 0.038 | [13] 0.01 | [14] 0.022 | [15] -0.047 | [16] 0.011

CCT6A (UniProt P40227)
inactive: erlotinib -0.016 | [1] -0.043 | [2] 0.002 | [3] 0.001 | [4] -0.008 | [5] 0.001 | [6] 0.019 | [7] 0.008 | [8] -0.022 | IRAK-1-4 Inhibitor I -0.023 | ibrutinib 0.017 | [9] -0.005 | ralimetinib -0.007 | [10] 0.022 | [11] -0.013 | [12] -0.014 | [13] 0.003 | [14] -0.016 | [15] -0.014 | [16] 0.018

CARD11 (UniProt Q9BXL7)
inactive: erlotinib -0.03 | [1] -0.051 | [2] 0.016 | [3] 0.061 | [4] -0.168 | [5] -0.048 | [6] -0.022 | [7] -0.042 | [8] 0.013 | IRAK-1-4 Inhibitor I -0.01 | ibrutinib -0.097 | [9] -0.023 | ralimetinib -0.02 | [10] 0.003 | [11] -0.075 | [12] -0.041 | [13] 0.025 | [14] 0.01 | [15] 0.051 | [16] -0.143

CEP120 (UniProt Q8N960)
Sequence of UniProt Q8N960 (Q8N960 whole entry, looked up): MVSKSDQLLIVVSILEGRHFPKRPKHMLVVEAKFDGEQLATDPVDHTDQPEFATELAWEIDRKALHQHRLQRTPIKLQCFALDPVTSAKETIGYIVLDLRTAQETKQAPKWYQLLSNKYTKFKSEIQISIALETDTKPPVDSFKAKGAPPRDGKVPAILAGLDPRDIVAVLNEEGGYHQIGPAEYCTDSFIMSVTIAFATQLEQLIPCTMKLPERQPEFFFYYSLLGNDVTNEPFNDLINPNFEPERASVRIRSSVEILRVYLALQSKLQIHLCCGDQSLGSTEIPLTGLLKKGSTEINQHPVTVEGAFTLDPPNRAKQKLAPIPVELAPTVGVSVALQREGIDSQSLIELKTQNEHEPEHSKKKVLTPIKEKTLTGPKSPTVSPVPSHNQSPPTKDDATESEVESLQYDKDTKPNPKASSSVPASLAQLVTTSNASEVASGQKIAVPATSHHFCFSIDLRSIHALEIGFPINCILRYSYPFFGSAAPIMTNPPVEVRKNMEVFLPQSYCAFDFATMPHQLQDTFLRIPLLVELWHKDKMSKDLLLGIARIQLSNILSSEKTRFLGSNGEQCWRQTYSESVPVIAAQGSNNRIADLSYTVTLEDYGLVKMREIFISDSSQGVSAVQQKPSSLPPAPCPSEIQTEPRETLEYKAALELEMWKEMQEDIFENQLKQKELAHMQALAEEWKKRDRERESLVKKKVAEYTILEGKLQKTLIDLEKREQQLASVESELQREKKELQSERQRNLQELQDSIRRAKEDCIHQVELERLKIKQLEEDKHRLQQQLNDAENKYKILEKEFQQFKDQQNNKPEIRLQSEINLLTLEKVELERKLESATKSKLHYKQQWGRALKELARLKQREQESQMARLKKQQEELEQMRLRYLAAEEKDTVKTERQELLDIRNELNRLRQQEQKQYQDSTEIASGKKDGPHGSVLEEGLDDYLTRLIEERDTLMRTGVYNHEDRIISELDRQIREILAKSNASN
inactive: erlotinib 0.044 | [1] -0.124 | [2] -0.03 | [3] -0.02 | [4] 0.004 | [5] -0.007 | [6] -0.142 | [7] 0.168 | [8] 0.215 | IRAK-1-4 Inhibitor I 0.018 | ibrutinib -0.02 | [9] -0.061 | ralimetinib -0.076 | [10] -0.132 | [11] 0.001 | [12] -0.174 | [13] -0.224 | [14] -0.015 | [15] 0.001 | [16] -0.085

BCAR1 isoform 6 (UniProt P56945)
Sequence of UniProt P56945 (P56945 whole entry, looked up): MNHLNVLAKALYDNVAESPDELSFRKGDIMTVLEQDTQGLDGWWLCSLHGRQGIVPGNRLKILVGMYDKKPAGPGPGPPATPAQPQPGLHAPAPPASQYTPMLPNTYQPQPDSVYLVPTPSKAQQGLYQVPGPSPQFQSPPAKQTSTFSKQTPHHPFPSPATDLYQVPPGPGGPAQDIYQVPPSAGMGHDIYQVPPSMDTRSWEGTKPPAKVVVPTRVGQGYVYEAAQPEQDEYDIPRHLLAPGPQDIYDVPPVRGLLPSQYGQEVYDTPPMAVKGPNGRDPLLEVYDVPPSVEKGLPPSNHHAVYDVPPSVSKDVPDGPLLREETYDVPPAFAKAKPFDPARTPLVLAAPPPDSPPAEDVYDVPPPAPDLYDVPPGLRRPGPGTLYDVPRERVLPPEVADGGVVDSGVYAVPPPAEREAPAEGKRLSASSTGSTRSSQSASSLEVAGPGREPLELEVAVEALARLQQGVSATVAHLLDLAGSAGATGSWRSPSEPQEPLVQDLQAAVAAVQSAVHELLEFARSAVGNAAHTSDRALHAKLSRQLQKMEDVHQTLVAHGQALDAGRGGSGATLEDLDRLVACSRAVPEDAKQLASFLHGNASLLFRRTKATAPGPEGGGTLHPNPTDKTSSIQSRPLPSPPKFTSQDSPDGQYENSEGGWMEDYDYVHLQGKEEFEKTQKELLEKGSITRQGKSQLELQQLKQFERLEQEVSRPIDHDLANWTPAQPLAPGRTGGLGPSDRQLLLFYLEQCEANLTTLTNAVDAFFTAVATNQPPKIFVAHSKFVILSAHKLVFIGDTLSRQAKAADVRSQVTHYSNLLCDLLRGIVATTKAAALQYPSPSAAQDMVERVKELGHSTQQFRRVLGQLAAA
inactive: erlotinib 0.005 | [1] -0.043 | [2] 0.052 | [3] 0.048 | [4] -0.019 | [5] 0.019 | [6] -0.063 | [7] 0.041 | [8] 0.021 | IRAK-1-4 Inhibitor I -0.017 | ibrutinib 0.024 | [9] 0.02 | ralimetinib -0.009 | [10] 0 | [11] 0.01 | [12] 0.03 | [13] -0.056 | [14] -0.014 | [15] 0.006 | [16] -0.033

CCNH (UniProt P51946)
Sequence of UniProt P51946 (P51946 whole entry, looked up): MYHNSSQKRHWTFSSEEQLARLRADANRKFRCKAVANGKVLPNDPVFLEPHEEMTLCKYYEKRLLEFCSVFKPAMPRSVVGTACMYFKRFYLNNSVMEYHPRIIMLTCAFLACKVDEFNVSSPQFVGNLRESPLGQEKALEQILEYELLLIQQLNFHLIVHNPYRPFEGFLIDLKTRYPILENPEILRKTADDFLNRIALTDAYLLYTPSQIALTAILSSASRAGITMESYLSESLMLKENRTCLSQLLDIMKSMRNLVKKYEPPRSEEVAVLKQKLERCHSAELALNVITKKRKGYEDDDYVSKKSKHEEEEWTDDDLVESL
inactive: erlotinib 0.018 | [1] -0.018 | [2] 0.074 | [3] -0.055 | [4] -0.029 | [5] 0 | [6] -0.021 | [7] -0.047 | [8] 0.012 | IRAK-1-4 Inhibitor I -0.005 | ibrutinib 0.018 | [9] -0.149 | ralimetinib -0.001 | [10] -0.064 | [11] -0.058 | [12] -0.044 | [13] -0.025 | [14] -0.044 | [15] 0.018 | [16] -0.016

CCAR2 (UniProt Q8N163)
inactive: erlotinib -0.004 | [1] -0.006 | [2] -0.003 | [3] -0.01 | [4] 0.01 | [5] 0.005 | [6] 0.001 | [7] 0 | [8] 0.001 | IRAK-1-4 Inhibitor I -0.009 | ibrutinib 0.025 | [9] -0.019 | ralimetinib 0.012 | [10] -0.006 | [11] -0.018 | [12] 0 | [13] 0.01 | [14] 0.003 | [15] 0.015 | [16] -0.005

C12orf45 (UniProt Q8N5I9)
Sequence of UniProt Q8N5I9 (Q8N5I9 whole entry, looked up): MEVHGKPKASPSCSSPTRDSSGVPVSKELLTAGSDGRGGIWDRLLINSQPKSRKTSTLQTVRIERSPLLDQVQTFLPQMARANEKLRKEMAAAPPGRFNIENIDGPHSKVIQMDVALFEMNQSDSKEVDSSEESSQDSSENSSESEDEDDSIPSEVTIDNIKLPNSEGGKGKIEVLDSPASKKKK
inactive: erlotinib -0.038 | [1] -0.113 | [2] 0.027 | [3] 0.009 | [4] -0.037 | [5] 0.009 | [6] 0.009 | [7] -0.018 | [8] 0.009 | IRAK-1-4 Inhibitor I -0.002 | ibrutinib 0.027 | [9] 0.003 | ralimetinib 0.005 | [10] 0.014 | [11] 0.033 | [12] -0.021 | [13] -0.02 | [14] -0.018 | [15] 0.02 | [16] -0.043

CAPN15 (UniProt O75808)
inactive: erlotinib 0.01 | [1] 0.187 | [2] -0.011 | [3] -0.028 | [4] -0.104 | [5] -0.05 | [6] 0.026 | [7] 0.019 | [8] 0.031 | IRAK-1-4 Inhibitor I 0.01 | ibrutinib 0.037 | [9] -0.065 | ralimetinib 0.09 | [10] 0.008 | [11] -0.002 | [12] 0.025 | [13] 0.019 | [14] 0.086 | [15] 0.007 | [16] 0.046

CFDP1 (UniProt Q9UEE9)
Sequence of UniProt Q9UEE9 (Q9UEE9 whole entry, looked up): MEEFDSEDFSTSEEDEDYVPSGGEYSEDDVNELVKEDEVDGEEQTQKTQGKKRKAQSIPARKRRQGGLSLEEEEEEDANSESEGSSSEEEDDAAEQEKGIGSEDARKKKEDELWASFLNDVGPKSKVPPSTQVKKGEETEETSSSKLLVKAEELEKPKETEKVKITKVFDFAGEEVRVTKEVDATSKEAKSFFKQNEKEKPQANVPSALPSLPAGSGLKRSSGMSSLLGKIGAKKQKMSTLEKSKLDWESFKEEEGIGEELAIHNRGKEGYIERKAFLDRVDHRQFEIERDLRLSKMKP
inactive: erlotinib -0.027 | [1] -0.023 | [2] 0.067 | [3] -0.024 | [4] -0.02 | [5] -0.004 | [6] 0.033 | [7] -0.03 | [8] 0.011 | IRAK-1-4 Inhibitor I -0.017 | ibrutinib 0.032 | [9] 0.014 | ralimetinib 0.051 | [10] -0.015 | [11] -0.052 | [12] -0.014 | [13] -0.027 | [14] 0.021 | [15] 0.027 | [16] -0.012

CALB2 (UniProt P22676)
Sequence of UniProt P22676 (P22676 whole entry, looked up): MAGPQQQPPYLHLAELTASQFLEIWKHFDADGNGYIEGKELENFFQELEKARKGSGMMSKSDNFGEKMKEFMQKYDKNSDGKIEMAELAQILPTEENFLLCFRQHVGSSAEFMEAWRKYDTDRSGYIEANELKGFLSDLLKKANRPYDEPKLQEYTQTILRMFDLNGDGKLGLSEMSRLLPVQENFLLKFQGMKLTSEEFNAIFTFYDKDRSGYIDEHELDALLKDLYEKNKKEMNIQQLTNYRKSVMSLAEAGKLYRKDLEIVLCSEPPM
inactive: erlotinib 0.021 | [1] 0.045 | [2] -0.04 | [3] -0.103 | [4] -0.077 | [5] 0.02 | [6] 0.043 | [7] 0.056 | [8] 0.065 | IRAK-1-4 Inhibitor I 0.08 | ibrutinib 0.085 | [9] 0.016 | ralimetinib 0 | [10] -0.083 | [11] -0.093 | [12] -0.025 | [13] -0.116 | [14] 0.028 | [15] -0.039 | [16] -0.014

CBFA2T3 (UniProt O75081)
inactive: erlotinib -0.012 | [1] -0.01 | [2] -0.002 | [3] -0.006 | [4] 0.016 | [5] 0.004 | [6] -0.01 | [7] -0.043 | [8] -0.093 | IRAK-1-4 Inhibitor I -0.027 | ibrutinib 0.005 | [9] 0.016 | ralimetinib 0.019 | [10] -0.005 | [11] -0.013 | [12] -0.001 | [13] 0.003 | [14] -0.016 | [15] 0.022 | [16] -0.005

CCNB1 (UniProt P14635)
Sequence of UniProt P14635 (P14635 whole entry, looked up): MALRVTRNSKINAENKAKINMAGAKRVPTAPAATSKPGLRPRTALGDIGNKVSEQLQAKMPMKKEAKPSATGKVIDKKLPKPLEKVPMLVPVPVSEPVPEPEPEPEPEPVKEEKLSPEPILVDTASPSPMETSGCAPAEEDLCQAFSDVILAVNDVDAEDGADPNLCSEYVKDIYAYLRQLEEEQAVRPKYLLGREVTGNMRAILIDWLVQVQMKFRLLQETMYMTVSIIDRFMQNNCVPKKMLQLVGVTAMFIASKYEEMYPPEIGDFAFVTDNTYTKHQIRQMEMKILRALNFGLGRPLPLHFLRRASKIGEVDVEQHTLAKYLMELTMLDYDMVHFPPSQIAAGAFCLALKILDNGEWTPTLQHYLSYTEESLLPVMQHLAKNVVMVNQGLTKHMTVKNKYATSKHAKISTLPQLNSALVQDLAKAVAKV
inactive: erlotinib -0.013 | [1] 0.008 | [2] 0.032 | [3] -0.019 | [4] 0.01 | [5] 0.001 | [6] -0.11 | [7] -0.034 | [8] 0.026 | IRAK-1-4 Inhibitor I 0.01 | ibrutinib -0.01 | ralimetinib 0.009 | [10] -0.045 | [11] -0.012 | [12] -0.005 | [13] 0.003 | [14] 0.044 | [15] -0.002 | [16] 0
active: [9] 0.503

ATG7 (UniProt O95352)
Sequence of UniProt O95352 (O95352 whole entry, looked up): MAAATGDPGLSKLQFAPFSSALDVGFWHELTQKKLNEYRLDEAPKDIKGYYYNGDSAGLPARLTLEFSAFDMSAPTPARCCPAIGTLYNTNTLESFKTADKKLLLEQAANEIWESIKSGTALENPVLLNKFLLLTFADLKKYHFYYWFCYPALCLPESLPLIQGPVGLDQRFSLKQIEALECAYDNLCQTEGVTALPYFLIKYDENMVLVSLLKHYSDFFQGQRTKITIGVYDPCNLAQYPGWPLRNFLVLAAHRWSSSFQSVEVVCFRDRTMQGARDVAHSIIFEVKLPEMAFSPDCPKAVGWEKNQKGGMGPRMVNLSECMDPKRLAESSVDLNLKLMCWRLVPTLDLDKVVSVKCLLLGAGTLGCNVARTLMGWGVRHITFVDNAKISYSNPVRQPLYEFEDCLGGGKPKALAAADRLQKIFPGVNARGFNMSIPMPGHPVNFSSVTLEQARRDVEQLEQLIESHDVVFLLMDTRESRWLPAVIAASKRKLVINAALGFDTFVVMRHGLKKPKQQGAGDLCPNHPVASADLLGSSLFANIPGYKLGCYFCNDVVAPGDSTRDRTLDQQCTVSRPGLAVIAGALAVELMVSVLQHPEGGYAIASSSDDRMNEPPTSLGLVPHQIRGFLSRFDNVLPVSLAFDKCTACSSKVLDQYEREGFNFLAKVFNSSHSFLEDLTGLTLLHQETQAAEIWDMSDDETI
inactive: erlotinib 0.03 | [1] 0.113 | [2] 0.035 | [3] 0.001 | [4] 0.015 | [5] -0.003 | [6] -0.06 | [7] -0.028 | [8] 0.032 | IRAK-1-4 Inhibitor I 0.017 | ibrutinib 0.014 | [9] -0.008 | ralimetinib 0.026 | [10] -0.016 | [11] -0.022 | [12] 0.021 | [13] 0.002 | [14] -0.001 | [15] 0.011 | [16] 0.027
